PLK1 PBD block: qHTS for Inhibitors of PLK1-PDB (polo-like kinase 1 - polo-box domain): Primary Screen; Serine/threonine-protein kinase PLK1 (Homo sapiens), P53350; Potency, µM, for the others: max response, negative = inhibition, hits mostly inhibitors; Plk1 PBD binding of FITC phosphopeptide, fluorescence polarization; AID 720504, 2013; 2.8% of 360,000 active; note: potency is the fitted concentration of half-maximal effect; series mostly up to about 57 µM; % is set by controls: 0 for no effect and ±100 for the full control effect; nearly all actives have a fitted effect of over 65% in size
VDR inhibitor: Inhibitors of the vitamin D receptor (VDR): qHTS | 0.93% of 400,000 active | Vitamin D3 receptor (Homo sapiens), P11473 | VDR-SRC2-3 peptide fluorescence polarization, 2 h | Potency, µM, without a hit: max response, negative = inhibition, actives largely listed as inhibitors; note: potency is the fitted concentration of half-maximal effect; % is set by controls: 0 for no effect and ±100 for the full control effect
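Fluorescence polarization assay measuring small-molecule disruption of VDR binding to the coregulator peptide SRC2-3. Compounds were pin-transferred (23 nl) into the reagent mix and incubated 2 h at room temperature before reading.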
PTAP TSG101 blk: qHTS Assay for Iinhibitors of HIV-1 Budding by Blocking the Interaction of PTAP/TSG101 | Tumor susceptibility gene 101 protein (Homo sapiens), Q99816 | Fluorescence polarization, FITC-PTAP peptide / Tsg101 binding | Potency, µM (highest dose often 115 µM), inactives show at the highest dose activity change, negative = inhibition, usual class: inhibitors | 340,000 tested, under 10 active | AID 493005, 2010; active = well fitted inhibition curve with a large enough effect in the main read-out, with a control signal flat, not every such curve was filed as active; inconclusive = small, poorly fitted or top-dose-only effect, or effect the other way, or a change in a side signal; inactive = no such curve, though single readings can be large or run the other way; note: potency is the fitted concentration of half-maximal effect; % of control where 0% means no effect
Target sequence (Q99816 whole entry, looked up): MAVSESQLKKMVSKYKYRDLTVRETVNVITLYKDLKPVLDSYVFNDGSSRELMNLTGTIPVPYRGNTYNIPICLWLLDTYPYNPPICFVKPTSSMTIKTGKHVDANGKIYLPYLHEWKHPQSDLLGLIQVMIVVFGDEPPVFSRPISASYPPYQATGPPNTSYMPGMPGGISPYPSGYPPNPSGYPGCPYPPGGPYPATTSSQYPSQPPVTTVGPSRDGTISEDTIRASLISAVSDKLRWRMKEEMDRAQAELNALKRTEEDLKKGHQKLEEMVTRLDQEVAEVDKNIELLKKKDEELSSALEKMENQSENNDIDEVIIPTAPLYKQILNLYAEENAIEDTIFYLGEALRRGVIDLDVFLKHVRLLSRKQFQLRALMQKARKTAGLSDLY
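Fluorescence polarization binding of Tsg101 binding domain (10 uM final) to FITC-labeled PTAP peptide (50 nM final) in HEPES pH 7.5 buffer with NaCl, Tween 20, EDTA, TCEP. Compounds added before peptide; binding 20 min at RT.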
TSHR antagonist: Antagonists of the Thyroid Stimulating Hormone Receptor: HTS campaign; Thyrotropin receptor (Homo sapiens), P16473; TSHR-expressing cells, TSH-stimulated cAMP HTRF, 2 h; stronger effect = lower value; activity change, negative = inhibition, % at 11.5 µM; 0.2% of 330,000 active; AID 504810, 2011;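 active = activity change below a set negative limit, meaning inhibition stronger than a set level, cut at about -70% in these data; inconclusive = activity change between two set negative limits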; note: % is set by controls: 0 for no effect and ±100 for the full control effect
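Inhibition of cAMP made by TSHR-expressing cells under TSH stimulation (4nM final, EC80; 2 h, 37 deg C) is quantified with a one-step lysis HTRF kit, anti-cAMP cryptate versus cAMP-d2.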
uPA generation: qHTS for Inhibitors of Cell Surface uPA Generation. cell surface uPA generation assay, qHTS. Potency, µM (doses to about 38.3 µM), for inactives: top-dose activity change, negative = inhibition, usual class: inhibitors. 0.31% of 330,000 active. AID 540303, 2011; active = well fitted inhibition curve with a large enough effect; inconclusive = small, poorly fitted or top-dose-only effect; inactive = no such curve, though single readings can be large or run the other way; tested in mouse RAW 264.7 cells; note: potency is the fitted concentration of half-maximal effect; % is set by controls: 0 for no effect and ±100 for the full control effect; nearly all actives have a fitted effect of over 55% in size
The depositor's hits bear a star; ? = inconclusive; nt = no result given. In the library only some 3.1% were active in any assay of this set; here they are far more common. Unless noted, calls come from the whole dose curve; as a rule, active = well fitted curve in the direction sought with a large enough effect; inconclusive = small, poorly fitted or top-dose-only effect, or another doubt; inactive = no such curve, though single readings can be large; an effect the other way counts as inactive or inconclusive.

SMILES	PLK1 PBD block	VDR inhibitor	PTAP TSG101 blk	TSHR antagonist	uPA generation
COc1cc(CCCN2CCNC[C@H]2Cc2cccc3ccccc23)cc(OC)c1OC	-14%	-11%	-1%	-1	-19%
NC(=O)CN1CCN(c2nc(-c3ccc(F)cc3)cs2)CC1	30µM*	1%	-3%	-5	-4%
Nc1ccccc1C(=O)NCc1ccccc1	3.8µM*	?	0%	20	-1%
CCC(C)(C)C1CCc2c(sc(N)c2C(N)=O)C1 (stereo not drawn)	0%	?	-2%	2	-7%
CCC(c1nnnn1Cc1cccs1)N1CCN(C2CCCC2)CC1 (stereo not drawn)	-4%	2%	-7%	0	-4%
Cn1c(SSc2ccc(-c3cccnc3)n2C)ccc1-c1cccnc1	4.2µM*	?	42%	nt	-14%
Cc1onc(-c2c(F)cccc2Cl)c1C(=O)OCC(=O)N(C)c1ccccc1	4%	nt	nt	nt	nt
Cc1c(Cl)c([N+](=O)[O-])nn1CCCC(=O)Nc1sc2c(c1C#N)CCC2	30µM*	?	-4%	-5	8%
N#Cc1c(SC(C(=O)O)c2ccccc2)nc2c(c1-c1cccs1)CCCC2 (stereo not drawn)	30µM*	-28%	-14%	-19	2%
CCOC(=O)C1CCN(Cc2ccccc2C(F)(F)F)CC1	1%	21%	-6%	26	nt
Cc1ccc(C(=O)O)cc1NC(=O)CCc1ccccc1	17µM*	-10%	-2%	-6	1%
CCCC1Nc2ccc(C(=O)O)cc2C2C=CCC12 (stereo not drawn)	?	-37%	-13%	36	1%
C=Cc1c(C)c2cc3[nH]c(cc4nc(cc5nc(cc1[nH]2)C(C)=C5CCC(=O)O)C(CCC(=O)O)=C4C)c(C)c3C=C	13µM*	14µM*	-2%	-6	-20%
CCN1c2ccccc2-c2nc(SCC(=O)Nc3cc(C)c(Cl)cc3OC)ncc2S1(=O)=O	nt	0%	nt	nt	nt
COc1ccccc1-c1cc(-c2ccc(C)cc2)nc(SCc2nnc(-c3ccccc3)o2)c1C#N	21µM*	?	-6%	9	2%
CCOc1ccccc1NC(=O)NCCC1=CCCCC1	-15%	-9%	1%	-10	3%
O=C(c1ccco1)N1CCC2(CCCN(c3ncccn3)C2)CC1	nt	0%	nt	nt	nt
CC(C)(C)C(c1nc2ccccc2[nH]1)n1c(-c2cc(Cl)cc(Cl)c2)nc2ccccc21 (stereo not drawn)	7%	nt	nt	nt	nt
Cc1cnc(C(=O)Nc2ccc(C)c(S(=O)(=O)N(C)C)c2)cn1	24µM*	?	2%	20	-10%
O=C1c2ccccc2C(=O)N1OS(=O)(=O)c1ccc(F)cc1	5.3µM*	-2%	3%	13	12%
COc1ccc(-c2cc(C(=O)N3CCc4ccccc4C3)no2)cc1	-12%	-16%	-4%	-13	7%
COC(=O)Cc1ccc(O)c(N)c1	9.5µM*	?	1%	-6	-2%
Cc1nnc(N2CCC(C(=O)NCCc3ccccc3Cl)CC2)c2nn(-c3ccccc3)c(C)c12	nt	-4%	nt	nt	nt
COc1ccc(C(=O)COC(=O)C(C)N2C(=O)C3C4CCC(C4)C3C2=O)cc1 (stereo not drawn)	-8%	-7%	-1%	-19	-1%
CC(/C=C/c1ccccc1F)=N\NC(=O)c1ccccc1	-3%	13%	0%	-7	nt
SMILES	PLK1 PBD block	VDR inhibitor	PTAP TSG101 blk	TSHR antagonist	uPA generation
Cc1cc(CC(C)C)n(-c2nc3ccccc3c(=O)n2OCC(N)=O)n1	21µM*	-15%	-6%	-3	-1%
O=c1cc(CO)oc(C(Nc2ccccn2)c2ccc(F)cc2)c1O (stereo not drawn)	15µM*	28µM*	3%	-5	1%
COc1ccccc1CNS(=O)(=O)c1ccc(-c2cnc(C3CC3)o2)cc1	-10%	-9%	-8%	0	0.28µM*
CCOC(=O)c1cc(-c2ccccc2)sc1NC(=O)CC	21µM*	?	-2%	14	-7%
Nc1nc(NCCc2ccccc2)c2[nH]cnc2n1	nt	1%	nt	nt	nt
O=C(Nc1ccc2nc3n(c(=O)c2c1)CCCCC3)C(=O)N1CCN(c2ccccc2F)CC1	30µM*	?	-3%	-122*	3%
O=c1c2c([N+](=O)[O-])cc([N+](=O)[O-])cc2sn1Cc1ccccc1	0.75µM*	22µM*	3%	-20	2%
CCCCN(CC)c1nc(-c2ccccc2F)nc2ccccc12	nt	13%	nt	nt	nt
O=C1NC(=O)c2c1c(-c1ccccc1)cc1[nH]c3ccc(O)cc3c21	nt	-3%	nt	nt	nt
Cc1cccc(C)c1-n1nnnc1C(c1ccccc1)N1CCN(C/C=C/c2ccccc2)CC1 (stereo not drawn)	1%	nt	nt	nt	nt
O=C(O)C1=CC(=C(c2ccc(O)c(C(=O)O)c2)c2ccc(O)c(C(=O)O)c2)C=CC1=O	nt	8.9µM*	nt	-16	nt
Oc1ccc(Nc2nc(-c3ccccc3)nc3ccccc23)cc1	3%	-21%	-1%	2	2%
N#Cc1cc2c([nH]c1=S)CCCCCC2	27µM*	-7%	-4%	7	3%
CCOC(=O)c1c(-c2ccccc2)csc1NC(=O)c1cc(-c2ccccc2OC)on1	24µM*	?	2%	nt	4%
Cc1cccn2c(=O)c(/C=C(\C#N)C(=O)NC3CCS(=O)(=O)C3)c(Oc3ccc(F)cc3)nc12 (stereo not drawn)	-23%	20µM*	-8%	11	-8%
CCCCC(=O)Nc1nc2c(OC)cc([N+](=O)[O-])cc2s1	-2%	13%	-5%	-19	8%
CC12CCC=CC1C(c1cccc([N+](=O)[O-])c1)N(Cc1ccccc1)C2=O (stereo not drawn)	nt	-10%	nt	nt	nt
CC(C)CN(CC(C)C)S(=O)(=O)c1ccc(C(=O)Nc2sc3c(c2C(N)=O)CC(C)(C)NC3(C)C)cc1	nt	5%	nt	nt	nt
O=C(Nc1ccc(Br)cc1F)c1ccc2nsnc2c1	5.3µM*	?	-6%	5	1%
Nc1ccc2nc(SCC(=O)c3ccccc3)sc2c1	-22%	-10%	-1%	-10	0%
Cc1ccccc1C(=O)Nc1ccc(OCc2cc(=O)n3ccccc3n2)cc1	nt	32%	nt	nt	nt
CCCc1cc(=O)[nH]c(SCc2nc(-c3ccc(OCC)cc3)no2)n1	nt	-2%	nt	nt	nt
CCCCOc1ccc(/C=N/Nc2cc(N3CCOCC3)nc(C)n2)cc1	-1%	-18%	0%	-118*	21%
C=CCNC(=O)CSc1cc([N+](=O)[O-])cc(S(=O)(=O)Cc2ccccc2)c1	?	-28%	-2%	-1	-1%

Assay outcomes from PubChem.
